Test results taken from ChEMBL document CHEMBL3988442, “University of Dundee, Small-Polar-MMV Screening Library” (2021).
Hit rate of the full screen: of about 53,000 compounds, about 900 (1.7%) showed an effect of 50% or more. Shown is part of a subset that was picked to be rich in strong results.

tested on: Mycobacterium tuberculosis; test: Cornell - Phenotypic assay to identify agents that inhibit growth of Mycobacterium tuberculosis; format: functional; parameters: scale not given: direction of the effect not stated beside the values; conditions: 10 mM as filed; unlikely as a test dose

SMILES | Percent Effect [%]
CNC(=O)c1sc2ccccc2c1C1CCN(c2cc(C)nc(C)n2)C1 (stereo not given) | -31.24
CC(C)(C)n1ncc2c(=O)[nH]c(N3CC(O)C3)nc21 | -9.536
CCS(=O)(=O)N1CCc2c(nc(C3CCCN3)nc2NC)C1.Cl (stereo not given) | -16.35
O=C1CCC(c2nc(C3CCN(C(=O)Cc4cccs4)CC3)no2)N1 (stereo not given) | 57.39
Cc1cc2cccc(NC(=O)N3CCC(N4CCSCC4)CC3)c2o1 | 26.32
COc1cc2ncn(Cc3ncc[nH]3)c(=O)c2cc1OC | 6.69
Cc1ccc(CN(CC(=O)NC2CCOCC2)c2ccc(F)cc2)o1 | 92.31
COc1ccccc1CNCc1nn(-c2ccccc2)c2c1CCC2 | 75.02
O=c1[nH]cc(N2CCCCC2)c(=O)[nH]1 | 4.601
Cc1ccc(-c2cc(C(F)(F)F)nc(N3CCOCC3)n2)s1 | 4.079
Cc1cc(C)n(CC2CN(CC(=O)NC3CCCC3)CCO2)n1 (stereo not given) | -7.412
CC(=O)N1CCC2(CCN(S(=O)(=O)c3ccccc3)CC2)C1 | -13.67
CCCc1nc(CN(CCO)Cc2cc(Br)ccc2F)no1 | 55.91
NC(=O)C(NC(=O)c1ccc(NC2CC2)nc1)c1ccccc1 (stereo not given) | -20.48
Cc1ccc([C@]2(O)CC[C@H]3CN(Cc4cccc(F)c4F)C[C@H]32)nc1.O=C(O)CC(O)(CC(=O)O)C(=O)O | -20.35
CC(C)(C)Oc1ccncc1NCc1cscn1 | 55.35
O=C(O)c1ccccc1-c1cnc(CNC(=O)C2CCOCC2)nc1 | -26.12
COC(=O)COn1c(SC(C)C)nc2ccccc2c1=O | 75.74
O=C(NC1CC1)C1(Cc2ccccc2-c2ccncc2)CCOCC1 | -4.384
COCCN(Cc1ccco1)Cc1nc(-c2ccccc2)no1 | -9.832
CCC(C)N(C)C(=O)Nc1ccc(N2CCSCC2)cc1C (stereo not given) | 109
Cc1cnn(CCNCc2nnc(C3CC3)o2)c1 | -12.52
COc1ccc(Cl)cc1S(=O)(=O)N(C)CC(N)=O | 28.08
CS(=O)(=O)N1CCN(c2cc(N3CCCC3CO)ncn2)CC1 (stereo not given) | 0.6089
O=C(Nc1ccccc1OCCc1ccccn1)NC1CCOCC1 | -20.67

SMILES | Percent Effect [%]
COCCCNCc1cc(O)c2cc(C)cc(C)c2n1 | 3.207
CCn1ccnc1CN1CCCN(C(=O)COC2CCCC2)CC1 | -24.49
Cc1ccc(S(=O)(=O)Nc2ccc(-n3cccc3C(=O)O)c(C)c2)cc1 | 24.84
CN(Cc1ncc[nH]1)c1nc(-c2ccccn2)nc2c1CCNCC2 | 56.27
COc1ccccc1C(=O)N1CC(=O)N(CC(C)C)CC(O)C1 (stereo not given) | 11.6
Br.Cc1ccccc1OC1CCN(CC(=O)Nc2cnn(C)c2C)CC1 | 6.171
O=S(=O)(Cc1ccccc1Cl)N1CCC2(CC1)OCCS2 | 47.83
CCC(=O)N1CCC(c2ncc3c(n2)CCNC3)CC1 | -31.27
Cc1nc(C)c(C(=O)N2CCc3nnc(C4CCCCN4C)n3CC2)s1 (stereo not given) | 54.31
Cc1ccc(CN2CCCC2(C(N)=O)c2cnccn2)c(C)c1 (stereo not given) | -1.756
CN(C)Cc1cnc(C2CN(C(=O)c3ccccc3Cl)CCO2)[nH]1 (stereo not given) | -0.6177
Cc1ccc(CN2Cc3c(C(=O)N4CCOCC4)nn(C)c3C2)s1.O=C(O)C(F)(F)F | 15.84
Cc1ccc(-c2nnc(C(C)NCCn3cc(C)cn3)o2)cc1 (stereo not given) | -4.1
Cn1nc(CNC(=O)C2CC2)cc1C1CC1 | 29.19
Cc1nc(NC2CCCCC2)cc(C2CCCNC2)n1.Cl (stereo not given) | -33.64
O=C(Cn1ccc2ccccc21)N1CCC(Oc2ncccc2Br)CC1 | 58.45
NC(=O)C1CCCN(c2ccc(CNC(=O)c3csnn3)cc2)C1 (stereo not given) | -20.12
Cn1cc(NC(=O)N2CCC(c3ccccc3)CC2)ccc1=O | 23.03
COc1ccc2c(c1)C(=O)N(C)C1(CCN(CC3CC3)CC1)N2 | -6.53
Cc1cnn(CCNCc2ccc(OCc3ccncc3)cc2)c1 | -5.152
O=C1NCc2ccc(NC(=O)C3CCCN3c3nccs3)cc21 (stereo not given) | 10.34
Cc1nn(C)c(Cl)c1C1CCCN1Cc1noc(C2CC2)n1 (stereo not given) | -6.241
CCc1c(C)nc(-n2nc(C3CC3)cc2NC(C)=O)[nH]c1=O | 9.536
CC(C)CN1C[C@H](COCc2ccccc2)Oc2ncccc2C1=O | -10.08
Cc1cncc(C2CCN(Cc3ccncc3)CC2)n1 | 18.56
